Measured values from PubChem BioAssay (NCI).
The panel holds about 83,000 compounds, 20% with a hit somewhere; the sample as a whole holds those more often.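 Compound tested at a single concentration for 48 hours in 96-well plates; a percent growth value below 10 was scored as active.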 Active and inactive are the calls of the source.

Assays:
Assay in all cases: NCI-60 one-dose screen, 48 h (100 = growth as untreated, 0 = no growth, -100 = all killed)
Settings in all cases: 10 µM unless noted
[1] = system: HCT-15 colon
[2] = system: HT29 colon
[3] = system: SNB-75 CNS
[4] = system: SNB-19 CNS
[5] = system: U251 CNS
[6] = system: PC-3 prostate
[7] = system: UACC-62 melanoma
[8] = system: LOX IMVI melanoma
[9] = system: SK-MEL-28 melanoma
[10] = system: SK-MEL-5 melanoma

Measured: growth

COC(=O)CNc1nc(N(C)O)nc(N(C)O)n1
inactive: [1] 30.4% | [2] 41.7% | [3] 96.4% | [4] 47.6% | [5] 36.5% | [6] 37.9% | [7] 42.9% | [8] 33.4% | [9] 42%

Fc1ccc(Nc2ccc3c(OCCCN4CCOCC4)cccc3n2)cc1F
active: [2] 6.29% | [8] 6.82%
inactive: [1] 34% | [3] 66.6% | [4] 90.5% | [5] 64.2% | [6] 80.5% | [7] 62.4% | [9] 80.4%

COc1cc(/C=C/c2cc(/C=C/c3ccc(O)c(OC)c3)n(-c3ccccc3)c(=O)n2)ccc1O
inactive: [1] 80.8% | [3] 56.9% | [4] 76.2% | [5] 56.1% | [6] 70.4% | [7] 69.9% | [8] 61% | [9] 78.8%
active: [2] -13%

COc1cc(NC(C)CN(CC(C)C)C(C)C)c2ncccc2c1 (stereo not given)
inactive: [1] 101% | [2] 97.5% | [3] 80.4% | [4] 116% | [5] 100% | [6] 80.5% | [7] 106% | [8] 94.7% | [9] 122%

O=C1C(Cl)=C(Nc2ccc(S(=O)(=O)c3ccc(NC4=C(Cl)C(=O)c5ccccc5C4=O)cc3)cc2)C(=O)c2ccccc21
active: [1] 0.496% | [5] 5.68%
inactive: [2] 32.6% | [3] 57.7% | [4] 44.8% | [6] 15.8% | [10] 49.3% | [9] 14.2%

O=C1c2cc3c(cc2-c2c1c1ccc(F)cc1c(=O)n2CCCN1CCOCC1)OCO3
active: [8] 8.74%
inactive: [1] 72.5% | [2] 42% | [3] 53.9% | [4] 39.1% | [5] 14.2% | [6] 60% | [7] 13.3% | [9] 80.1%

Cc1cc2nc3c4cc(N)ccc4n(CCN(C)C)c3nc2cc1C
active: [1] -24%
inactive: [2] 14.3% | [3] 20.1% | [4] 13.2% | [5] 16.2% | [6] 21.8% | [10] 21.8% | [9] 13.3%

N#CC1c2ccccc2-c2ccccc2N1C(=O)c1ccccc1 (stereo not given)
inactive: [1] 12.4% | [2] 12.3% | [3] 39.8% | [4] 53.6% | [5] 18.4% | [6] 26.6% | [7] 22.3% | [8] 29.9% | [9] 58.3%

COc1ccc(-n2c(/C=C/c3ccc(O)c(OC)c3)cc(/C=C/c3ccc(O)c(OC)c3)nc2=O)cc1
inactive: [1] 59% | [3] 54.5% | [4] 69.9% | [5] 32.4% | [6] 53.7% | [7] 68.1% | [8] 13% | [9] 58.5%
active: [2] -59.1%

O=C(N/N=C\c1ccccc1O)C1CC1
inactive: [1] 92.5% | [2] 107% | [3] 98.1% | [4] 101% | [5] 103% | [6] 92% | [10] 109% | [9] 114%

Nc1c2c(nc3ccc(Cl)cc13)CC(c1ccc(O)cc1)CC2=O (stereo not given)
inactive: [1] 29.3% | [2] 101% | [3] 30.5% | [4] 45.8% | [5] 47.2% | [6] 49.2% | [10] 23.6% | [9] 57%

Cc1ccnc2c(OCc3ccccc3)cccc12
inactive: [1] 90.3% | [2] 99.4% | [3] 95.4% | [4] 100% | [5] 92.7% | [6] 96.8% | [7] 85.8% | [8] 87.4% | [9] 95.6%

CC(C)C[C@@H](NC(=O)[C@@H](Cc1ccccc1)NC(=O)c1cnccn1)B1O[C@H]2[C@H](O)[C@@H](C(=O)NCCCC[C@@H]3NC(=O)[C@@H](Cc4ccccc4)NC(=O)[C@H](CC(=O)O)NC(=O)CNC(=O)[C@H](CCCN=C(N)N)NC3=O)O[C@@H](CN)[C@H]2O1
active: [1] -54% | [2] -73.4% | [3] -65.4% | [4] -10.1% | [5] -58.6% | [6] -34.3% | [7] -36.7% | [8] -86.1% | [9] -30.1%

Clc1cc(Cl)cc(Nc2ccc3c(OCCCN4CCOCC4)cccc3n2)c1
inactive: [3] 54.9% | [4] 31.7% | [5] 29.1% | [6] 42% | [7] 14.7% | [9] 65.6%
active: [1] -46.4% | [2] -64.5% | [8] -85.4%

Cc1cc(C)nc(NC(N)=NCCc2ccccc2)n1
inactive: [1] 55% | [2] 13.5% | [3] 23.7% | [4] 46.8% | [5] 31.6% | [6] 37.7% | [10] 22% | [9] 33.8%
